The supplement of paper PMC9694430

What was measured:
Assay in all cases: thermal shift delta Tm vs DMSO control; higher = stronger stabilization (binding)
Settings in all cases: 12.5 µM; protein concentration 2 µM
[1] = tested on: LOC_OS04G57630-cb004
How it was run: (§1)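 The melting temperature shift given here is a triplicate mean, measured against protein that received only DMSO. Melting temperatures came from Boltzmann fits of differential scanning fluorimetry data on E. coli-expressed, purified rice kinase domain constructs. Each 19.5 μl well contained 2 μM kinase, 100 mM potassium phosphate pH 7.5, 150 mM NaCl, 10% glycerol, 5 × SYPRO Orange and compound in DMSO. Plates were scanned from 25°C to 95°C at 0.05°C/s.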

[2] = tested on: LOC_OS05G07850-cb002
How it was run: as §1

[3] = tested on: LOC_OS05G16824-cb004
How it was run: as §1

[4] = tested on: LOC_OS05G28520-cb001
How it was run: as §1

[5] = tested on: LOC_OS05G30820-cb001
How it was run: as §1

[6] = tested on: LOC_OS05G43570-cb004
How it was run: as §1

[7] = tested on: LOC_OS06G16330-cb003
Sequence of LOC_OS06G16330-cb003 (as listed by the source): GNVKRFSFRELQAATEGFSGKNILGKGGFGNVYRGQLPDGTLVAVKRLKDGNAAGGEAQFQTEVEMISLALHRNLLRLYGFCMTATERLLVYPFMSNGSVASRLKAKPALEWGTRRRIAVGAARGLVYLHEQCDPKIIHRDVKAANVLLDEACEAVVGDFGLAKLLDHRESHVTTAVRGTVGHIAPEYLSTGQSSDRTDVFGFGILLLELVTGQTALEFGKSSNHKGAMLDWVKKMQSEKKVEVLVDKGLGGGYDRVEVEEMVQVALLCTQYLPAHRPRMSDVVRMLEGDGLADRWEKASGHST
How it was run: as §1

[8] = tested on: T1, LOC_OS06G22820-cb001
T1 sequence (whole entry): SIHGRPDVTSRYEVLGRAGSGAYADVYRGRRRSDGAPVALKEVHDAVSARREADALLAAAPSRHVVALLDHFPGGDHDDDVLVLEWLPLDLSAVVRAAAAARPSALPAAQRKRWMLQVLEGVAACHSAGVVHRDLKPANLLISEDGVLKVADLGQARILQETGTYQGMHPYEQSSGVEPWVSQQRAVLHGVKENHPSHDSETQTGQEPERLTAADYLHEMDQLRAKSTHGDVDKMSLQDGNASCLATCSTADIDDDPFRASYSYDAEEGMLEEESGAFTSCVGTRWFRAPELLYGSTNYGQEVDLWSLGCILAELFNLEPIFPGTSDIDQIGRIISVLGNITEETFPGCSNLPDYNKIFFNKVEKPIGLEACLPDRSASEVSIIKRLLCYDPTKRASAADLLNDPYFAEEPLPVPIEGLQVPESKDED
How it was run: as §1

[9] = tested on: LOC_OS07G06570-cb004
How it was run: as §1

[10] = tested on: LOC_OS07G07230-cb001
How it was run: as §1

Row | SMILES | thermal shift delta Tm [1] | thermal shift delta Tm [2] | thermal shift delta Tm [3] | thermal shift delta Tm [4] | thermal shift delta Tm [5] | thermal shift delta Tm [6] | thermal shift delta Tm [7] | thermal shift delta Tm [8] | thermal shift delta Tm [9] | thermal shift delta Tm [10]
1 | CCn1c(C(=O)N(C2CC2)C2CC2)cc2c3c(ncn3C)c(Nc3cc(C)n(C)n3)nc21 | 0.17 °C | 6.42 °C | 2.92 °C | 0.88 °C | 0.47 °C | 0.51 °C | 2.11 °C | 0.64 °C | 1.49 °C | 0.76 °C
2 | CCN(CC)CCCCNc1ncc2cc(-c3cc(OC)cc(OC)c3)c(NC(=O)NC(C)(C)C)nc2n1 | -0.1 °C | -0.15 °C | -2.16 °C | 0.72 °C | 0.45 °C | 0.68 °C | -0.04 °C | 0.57 °C | 1.02 °C | 0.36 °C
3 | O=C(O)c1ccc2c3c1cccc3c(=O)n1c3ccccc3nc21 | 0.77 °C | 7.31 °C | 1.51 °C | 0.41 °C | 0.73 °C | 0.15 °C | 4.49 °C | 0.29 °C | 0.54 °C | 1.19 °C
4 | OC(c1cc(-c2ccc(Cl)cc2)nc2ccccc12)C1CCCCN1 (stereo not given) [Vacquinol-1] | 0.38 °C | 3.49 °C | 1.23 °C | 0.66 °C | 0.43 °C | 0.64 °C | 0.55 °C | 0.46 °C | 0.14 °C | -0.36 °C
5 | CNC(=O)c1cc(Oc2ccc(NC(=O)Nc3ccc(Cl)c(C(F)(F)F)c3)cc2)ccn1 [Sorafenib] | 2.09 °C | 9.44 °C | 1.37 °C | -0.04 °C | 0.65 °C | 1.2 °C | 2.66 °C | 1.5 °C | 1 °C | -0.34 °C
6 | COc1cc2ncnc(Nc3ccc(Oc4ccccc4)cc3C)c2cc1OC | 0.31 °C | 8.78 °C | -9.65 °C | 0.23 °C | 0.05 °C | -0.01 °C | 2.86 °C | 0.95 °C | 1.5 °C | 0.54 °C
7 | CCn1c(-c2nonc2N)nc2cnc(Oc3cccc(NC(=O)c4ccc(OCCN5CCOCC5)cc4)c3)cc21 | 0.7 °C | 1.97 °C | -1.49 °C | 1.05 °C | 0.73 °C | 0.77 °C | -0.54 °C | 0.79 °C | 0.87 °C | 0.15 °C
8 | CCn1c(=O)c(-c2cc[nH]n2)cc2c(C)nc(N)nc21 | 0.11 °C | 3 °C | -1.71 °C | 0.22 °C | 0.35 °C | -0.07 °C | 0.86 °C | 0.06 °C | 0.51 °C | 0.61 °C
9 | C=CC(=O)Nc1ccc2ncnc(Nc3ccc(OCc4cccc(F)c4)c(Cl)c3)c2c1 | 2.39 °C | 1.81 °C | 3.11 °C | 1.71 °C | 0.87 °C | 2.77 °C | 1.04 °C | 2.98 °C | 1.79 °C | -0.18 °C
10 | C[C@@H]1COCCN1c1cc(C2([S@](C)(=N)=O)CC2)nc(-c2cc[nH]c3nccc2-3)n1 | -0.11 °C | 3.99 °C | -2.04 °C | 0.65 °C | 0.15 °C | 0.19 °C | 0.37 °C | -0.1 °C | 0.71 °C | -0.05 °C
11 | O=c1c(O)c(-c2cc(O)c(O)c(O)c2)oc2cc(O)cc(O)c12 [Myricetin] | 0.92 °C | 4.43 °C | 1.57 °C | 0.55 °C | 0.97 °C | 1.55 °C | 6.62 °C | 1.33 °C | -1.03 °C | 0.47 °C
12 | Cc1cc(NC(=O)c2cccc(NC(=O)/C=C/CN(C)C)c2)ccc1Nc1nccc(-c2cccnc2)n1 | 7.66 °C | 2.7 °C | 1.96 °C | 1.08 °C | 0.57 °C | 0.56 °C | 2.18 °C | 1.05 °C | 1.56 °C | -0.14 °C
